Compounds with a hit are over-represented: about 1.3% of the library has one in this group of screens.
TSHR antagonist: Antagonists of the Thyroid Stimulating Hormone Receptor: HTS campaign; TSHR-expressing cells, TSH-stimulated cAMP HTRF, 2 h; stronger effect = lower value; Thyrotropin receptor (Homo sapiens), P16473; AID 504810, 2011; activity change, negative = inhibition, % at 11.5 µM; 0.2% of 330,000 active;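 active = activity change below a set negative limit, meaning inhibition stronger than a set level, cut at about -70% in these data; inconclusive = activity change between two set negative limits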; note: % is set by controls: 0 for no effect and ±100 for the full control effect
Target sequence (P16473 whole entry, looked up): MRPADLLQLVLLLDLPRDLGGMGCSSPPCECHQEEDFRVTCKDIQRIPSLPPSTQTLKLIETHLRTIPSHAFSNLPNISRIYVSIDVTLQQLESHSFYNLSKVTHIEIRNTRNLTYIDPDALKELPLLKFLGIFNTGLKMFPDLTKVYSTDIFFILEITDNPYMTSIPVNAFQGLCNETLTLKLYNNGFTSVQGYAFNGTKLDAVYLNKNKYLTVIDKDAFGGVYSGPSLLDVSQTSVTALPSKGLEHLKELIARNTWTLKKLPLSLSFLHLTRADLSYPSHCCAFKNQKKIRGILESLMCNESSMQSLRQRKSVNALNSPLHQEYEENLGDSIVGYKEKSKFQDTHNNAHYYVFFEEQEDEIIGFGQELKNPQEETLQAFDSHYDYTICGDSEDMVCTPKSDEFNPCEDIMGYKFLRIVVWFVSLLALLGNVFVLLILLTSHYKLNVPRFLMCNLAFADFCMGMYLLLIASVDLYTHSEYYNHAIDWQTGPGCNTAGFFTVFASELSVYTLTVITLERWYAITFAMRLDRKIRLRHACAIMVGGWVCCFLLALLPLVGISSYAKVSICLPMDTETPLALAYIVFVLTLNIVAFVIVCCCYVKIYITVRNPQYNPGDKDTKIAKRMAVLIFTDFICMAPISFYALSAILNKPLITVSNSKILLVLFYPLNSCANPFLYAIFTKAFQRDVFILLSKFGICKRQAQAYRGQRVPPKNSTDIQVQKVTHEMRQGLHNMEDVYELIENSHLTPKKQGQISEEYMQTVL
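TSHR-expressing cells, 200/well, pre-treated with compound, then stimulated with EC80 TSH (4nM final) for 2 hours at 37 deg C. cAMP measured by competitive HTRF: anti-cAMP cryptate antibody in lysis buffer plus cAMP-d2, read after 30 minutes at room temperature.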
RXFP1 antagonist: qHTS Assay for Antagonists of the Relaxin Receptor RXFP1; HEK293-RXFP1, relaxin-stimulated cAMP HTRF, 30 min; stronger effect = lower value; activity change, negative = inhibition, % at 57.5 µM; 0.59% of 350,000 active;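 active = activity change of -60% or lower, but not beyond a set lower limit; inconclusive = change between -60% and -40%, or beyond the set limit; inactive = change above -40%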; note: % is set by controls: 0 for no effect and ±100 for the full control effect
pAkt inh: HTS Assay for Inhibitors of Akt Phophorylation: Primary Screen; Neuro2A IGF-stimulated pAkt S473 HTRF, 20 min; stronger effect = lower value; activity change, % for hits at 50 µM; 0.32% of 360,000 active; in the data active = activity change below about -80%; inconclusive = mostly about -51% to -80%; note: % is set by controls: 0 for no effect and ±100 for the full control effect
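Single-point screen (50 µM final compound) in Neuro2A cells stimulated 20 min with 6 nM IGF at 37 deg C. After lysis, Ser473-phosphorylated Akt read by HTRF (ex 330 nm, em 615/665 nm) as the 665/615 ratio.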
RXFP1 agonist: qHTS Assay for Agonists of the Relaxin Receptor RXFP1; Relaxin receptor 1 (Homo sapiens), Q9HBX9; HEK293T-RXFP1 cAMP TR-FRET, 30 min; response scale: percent of porcine relaxin response, buffer zero; Potency, µM (titrated, usually from 57.5 µM), without a hit: at the top dose activation, usual class: activators; 0.3% of 370,000 active; AID 2676, 2010; active = well fitted activation curve with a large enough effect; inconclusive = small, poorly fitted or top-dose-only effect; note: potency is the fitted concentration of half-maximal effect; % is set by controls: 0 for no effect and ±100 for the full control effect; nearly all actives have a fitted effect of over 60% in size
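HEK293 cells stably expressing RXFP1, treated 30 min at 37C with compounds plus PDE4 inhibitor Ro 20174; cAMP measured by HTRF TR-FRET. Normalized to buffer and 29 nM porcine relaxin; EC50 by Hill fit.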
gsp antagonist: qHTS for Antagonists of gsp, the Etiologic Mutation Responsible for Fibrous Dysplasia/McCune-Albright Syndrome: qHTS | gsp-mutant cells, cAMP HTRF, 30 min | Potency, µM (titrated, usually from 76.9 µM), for inactives: at the highest dose activity change, negative = inhibition, usual class: inhibitors | 0.4% of 340,000 active | AID 624288, 2012; calls by dose curve; cell line not stated here;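 note: intracellular cAMP measured with PDE inhibitor Ro 20-1724 present during compound exposure; potency is the fitted concentration of half-maximal effect; % is set by controls: 0 for no effect and ±100 for the full control effect; nearly all actives have a fitted effect of over 65% in size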
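HTRF cAMP measurement after 30 min RT detection following 30 min, 37C compound treatment alongside […] (added as 300 uM solution) in G418-selected cells seeded at 2000/well and grown 16–24 h.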
gsp ag: qHTS for Agonist of gsp, the Etiologic Mutation Responsible for Fibrous Dysplasia/McCune-Albright Syndrome: qHTS; gsp mutant cells, cAMP HTRF, 30 min; 0.13% of 340,000 active; Potency, µM (top dose mostly 76.9 µM), inactives show at the highest dose activation (cAMP increase), actives largely listed as activators; active = well fitted activation curve with a large enough effect; inconclusive = small, poorly fitted or top-dose-only effect, or another doubt; inactive = no such curve, though single readings can be large or run the other way; cell line not stated here;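 note: phosphodiesterase inhibitor Ro 20-1724 added with compounds to block cAMP breakdown; potency is the fitted concentration of half-maximal effect; nearly all actives have a fitted effect of over 60% in size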
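Cells stably selected in G418 were plated at 2000/well, grown 16-24 hr, then given compounds in DMSO with the PDE inhibitor […] (300 uM solution added) for 30 min at 37C; cAMP was read by HTRF.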
* marks the source's active call; other numbers are inactive results; i = inactive; ? = inconclusive; nt = no result given; [ ] = another dose, or the depositor's remark.

SMILES	TSHR antagonist	RXFP1 antagonist	pAkt inh	RXFP1 agonist	gsp antagonist	gsp ag
O=c1onc(-c2ccccc2Cl)n1-c1ccccc1Cl	nt	-26	i	nt	-13%	4%[15.4 µM]
O=c1c2ccccc2[nH]c(=S)n1CCN1CCc2ccccc2C1	-6	-75*	i	0%	-11%	16%[15.4 µM]
CC(=O)Oc1ccccc1C(=O)C=Cc1cccc([N+](=O)[O-])c1	nt	-84*	i	nt	14%	1%
COc1ccc2[nH]c3c(=O)n(CCCCC(=O)N4CCCC4)c(=S)[nH]c3c2c1	8	-107*	i	3%	-12%	23%
CCOC(=O)c1nc2sc3c(c2c(=O)n1C(C)C(=O)OCC)CCCC3 (stereo unspecified)	-20	-61*	i	5%	-23%	-10%[15.4 µM]
CC(Oc1ccc(Cl)cc1Cl)C(=O)Nc1ccc2oc(-c3ccncc3)nc2c1 (stereo unspecified)	-13	1	i	4%	32µM*	2%
Cc1cc(=O)oc2cc(OCC(=O)OCC(=O)NC3CC3)ccc12	-11	-12	i	-4%	-7%	7%[15.4 µM]
N#Cc1c(C(F)(F)F)cc(-c2cccc(Cl)c2)[nH]c1=O	-40	-13	i	3%	35µM*	4%
Cc1cc(C)n2nc(C(=O)Nc3ccc4c(c3)OCO4)nc2n1	11	-7	i	19%	-5%	?
O=[N+]([O-])c1cc(/C=N\Nc2nc(-c3ccccc3)cs2)ccc1O	-12	-65*	i	3%	?	-50%
O=C(CCc1nnc2n(Cc3ccc(Cl)cc3)c(=O)c3ccccc3n12)N1CCN(c2ccccn2)CC1	-134*	11	i	-1%	-12%	?
O=C(Nc1ccccc1)c1cc2c(=O)c3ccccc3oc2nc1C(F)(F)F	4	1	-94%*	?	14%	?
O=C(Nc1ccc(Cl)cc1)Nc1ccc(Cl)c(C(F)(F)F)c1	nt	-93*	nt	nt	nt	nt
Cc1cnc(NC(=O)c2ccc(OCC3CCCO3)cc2)s1 (stereo unspecified)	-4	10	i	-1%	5%	11%[15.4 µM]
CCN1c2ccccc2-c2nc(SCC(=O)Nc3cc(OC)cc(OC)c3)ncc2S1(=O)=O	nt	-7	nt	18%	nt	nt
CCSc1nnc(-c2cnn(-c3ccccc3)c2-n2cccc2)n1C	17	-6	-115%*	-1%	5%	18%
CN(C)CCCNc1cc(C(C)(C)C)nc2c(-c3ccccc3)cnn12	3	-61*	i	0%	1%	?
CCOC(=O)c1[nH]c2c(c1Cc1ccccc1)C(=O)CC(c1ccc(C(C)(C)C)cc1)C2 (stereo unspecified)	nt	-64*	nt	-1%	nt	nt
Cn1c(=S)[nH]c2c(c1=O)C(C)(C)Cc1ccccc1-2	12	29	i	16µM*	-2%	92%[15.4 µM]
CCC(C(=O)NCCC1=CCCCC1)n1nc(C)c2c(C)n(-c3ccccc3)nc2c1=O (stereo unspecified)	21	14	i	2%	?	?
Cc1ccc2[nH]c(=S)cc(C)c2c1	12	-15	i	22%	0%	26%
Cc1ccc(Cl)c2c1=NC(=O)C=2c1[nH]c(=S)[nH]c1O	-17	-109*	i	0%	17%	?
COc1cccc(NC(=O)CSc2nc3c(sc4ccccc43)c(=O)n2CCN(C)C)c1	-1	-64*	i	4%	4%	-1%[15.4 µM]
CCn1cc(CNC(=O)/C=C/c2cnn(C)c2)c(C)n1	-5	10	i	3%	21%	29%
Brc1cc(Br)c2ncnc(N3CCCCC3)c2c1	12	29	-82%*	25µM*	3%	14µM*
SMILES	TSHR antagonist	RXFP1 antagonist	pAkt inh	RXFP1 agonist	gsp antagonist	gsp ag
COc1ccc(-c2csc(NC(=O)C3CCN(c4ncnc5sc(C)c(C)c45)CC3)n2)cc1OC	-77*	0	i	1%	?	8%[15.4 µM]
CC(C)(C)C(=O)OCCNc1nc(-c2ccccc2)nc2ccccc12	-34	?	i	0%	50µM*	?
COc1cc(C(=O)NCCN2C(=O)S/C(=C\c3cccs3)C2=O)cc(OC)c1OC	-13	-5	i	-19%	?	-13%[15.4 µM]
CN1CCN(C(c2ccccc2Cl)c2sc3nc(-c4ccco4)nn3c2O)CC1 (stereo unspecified)	nt	-6	nt	2%	nt	nt
NCC(O)COCCC12CC3CC(CC(C3)C1)C2 (stereo unspecified)	11	-1	i	-1%	4%	8%
CCCCCCCc1nc2c(=O)n(C)c3ccccc3c2o1	0	-1	nt	0%	14%	5%
COc1cccc(C(=O)Nc2nc3ccccc3s2)c1	-13	1	i	-1%	-4%	-22%
CN(c1ccccc1)S(=O)(=O)c1nnc(NC(=O)c2cccs2)s1	nt	-6	nt	-2%	nt	nt
CCCN(CC1CC1)C(=O)COc1ccccc1C(=O)NCc1ccccc1	13	2	-110%*	0%	?	-14%
CN1CCN(c2cc(N3CCN(C(=O)c4ccco4)CC3)c3c4c(onc24)-c2ccccc2C3=O)CC1	-19	-20	i	2%	-23%	-34%
O=C(Nc1cccc(C(F)(F)F)c1)c1cc2c(=O)c3ccccc3oc2nc1C(F)(F)F	4	-13	i	1%	-1%	0%
CCC(COC(=O)Nc1cccc(C)c1C)NC(=O)OCC(C)C (stereo unspecified)	-2	-5	i	0%	-4%	-49%
Cc1cc(Cn2nnc3ccccc32)c(O)c(C(C)(C)C)c1	-45	nt	i	0%	-13%	-16%
Cc1oc(-c2ccc(C(=O)NCCC(C)C)cc2)nc1CS(=O)(=O)c1ccccc1	nt	-10	nt	1%	nt	nt
CCOc1cc(C2C(C(=O)OC)=C(C)N=C3SC(C)C(=O)N32)ccc1OC(C)=O (stereo unspecified)	-4	9	i	2%	4%	6%
COc1cc2nc(SCC(=O)Nc3ccc(F)cc3)n3nc(CCn4c(C)nc5ccccc54)nc3c2cc1OC	nt	nt	nt	7%	nt	nt
CCOC(=O)c1cn(-c2ccccc2)nc1-c1ccncc1	48	-18	-118%*	2%	-1%	-4%
CCCCn1c(SCC(=O)NC2CC(C)(C)NC(C)(C)C2)nc2cc(S(N)(=O)=O)ccc21	1	7	i	6%	1%	-11%

Screens: PubChem BioAssay, National Center for Advancing Translational Sciences (NCATS)
